Results from PubChem BioAssay (NCATS).
Several values for one entry are separate records, joined by “and”; a condition that tells them apart may be missing. Identical values can stand only once. Unmarked numbers belong to inactive results. Inconclusive results are not listed. A call without a number means that no potency is given here. Activity calls are given as the source filed them. Unless noted, no rule for the calls is given here.

How the values were obtained:
[1] = target: Nuclear receptor subfamily 1 group I member 2 (Rattus norvegicus) (UniProt Q9R1A7); assay: qHTS assay for small molecule activators of the rat pregnane X receptor (rPXR) signaling pathway (AID 651751); conditions: rPXR reporter cells, luciferase (One-Glo), 24 h
[2] = qHTS assay for small molecule activators of the human pregnane X receptor (PXR) signaling pathway (AID 720659); conditions: DPX-2 HepG2 CYP3A4-luciferase, 24 h; series mostly up to 92.3 µM
[3] = qHTS assay for cell viability of the p53RE-bla HCT-116 cell line (AID 743292; active = well fitted cell-killing curve with a large enough effect; also: nearly all actives have a fitted effect of over 55% in size); conditions: p53RE-bla HCT-116 viability, ATP luminescence, 16 h; series mostly up to 95 µM
Method in brief: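 After plating at 4,000 cells per well and a 5 h rest at 37 C, HCT-116 cells carrying p53RE-bla received test chemicals in DMSO. Sixteen hours later at 37 C, CellTiter-Glo was added and luminescence recorded following 30 min at room temperature.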

Nuclear receptor subfamily 1 group I member 2 (Rattus norvegicus), sequence (Q9R1A7 whole entry, looked up): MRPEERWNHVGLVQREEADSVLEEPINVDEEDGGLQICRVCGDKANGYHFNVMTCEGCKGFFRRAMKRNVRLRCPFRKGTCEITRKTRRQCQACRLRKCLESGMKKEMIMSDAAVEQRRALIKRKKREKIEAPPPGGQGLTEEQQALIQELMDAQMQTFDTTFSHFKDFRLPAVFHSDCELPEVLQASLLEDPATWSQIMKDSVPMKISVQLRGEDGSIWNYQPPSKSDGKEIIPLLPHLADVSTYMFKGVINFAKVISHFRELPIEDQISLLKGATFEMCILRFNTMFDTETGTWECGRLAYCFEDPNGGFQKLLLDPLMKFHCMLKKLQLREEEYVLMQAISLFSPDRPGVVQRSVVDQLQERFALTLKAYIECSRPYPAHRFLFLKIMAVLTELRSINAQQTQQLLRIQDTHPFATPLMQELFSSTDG

SMILES: NC(=S)NNC(N)=S
- max response [1]: -3.78% and 5.23%
- outcome [2]: inactive

SMILES: COc1cccc2sc(N)nc12
- max response [1]: 8.89%
- outcome [2]: inactive

SMILES: CC=O
- max response [1]: -4.58%
- outcome [2]: inactive

SMILES: CC1CCCO1 (configuration not stated)
- max response [1]: -1.92%
- outcome [2]: inactive

SMILES: CCCCC(CC)CO (configuration not stated)
- max response [1]: -2.06%
- outcome [2]: inactive

SMILES: Fc1ccccc1
- Potency [3]: inactive
- max response [1]: 3.18%
- outcome [2]: inactive

SMILES: CC(=O)c1ccccc1[N+](=O)[O-]
- max response [1]: 1.69%
- outcome [2]: inactive

SMILES: CCCCCCO
- max response [1]: 2.06%
- outcome [2]: inactive

SMILES: O=C(O)c1c(Cl)cccc1Cl
- max response [1]: -2.07%
- outcome [2]: inactive

SMILES: CC(=O)c1cccc([N+](=O)[O-])c1
- max response [1]: -2.86%
- outcome [2]: inactive

SMILES: Cc1ccccc1C#N
- max response [1]: -0.838%
- outcome [2]: inactive

SMILES: C1CCOC1
- max response [1]: 2.84%
- outcome [2]: inactive

SMILES: Oc1cccc(Nc2ccccc2)c1
- max response [1]: 5.07%
- outcome [2]: inactive

SMILES: CNc1ccccc1
- max response [1]: 4.02%
- outcome [2]: inactive

SMILES: NC(=O)c1ccccc1[N+](=O)[O-]
- max response [1]: -1.43%
- outcome [2]: inactive

SMILES: Nc1cccc(O)c1
- max response [1]: -3.29%
- outcome [2]: inactive

SMILES: CCOc1cccc(N)c1
- max response [1]: -4.44%
- outcome [2]: inactive

SMILES: CC(=O)c1ccc([N+](=O)[O-])cc1
- max response [1]: -4.15%
- outcome [2]: inactive

SMILES: Nc1cccc([N+](=O)[O-])c1
- max response [1]: -4.93%
- outcome [2]: inactive

SMILES: CSCCC=O
- max response [1]: 4.33%

SMILES: O=Nc1ccc(NO)cc1
- max response [1]: -3.74%
- outcome [2]: inactive

SMILES: Cc1cccc([N+](=O)[O-])c1C(=O)O
- max response [1]: 12.6%
- outcome [2]: inactive

SMILES: C=C(C)C(N)=O
- max response [1]: 2.1%
- outcome [2]: inactive

SMILES: Clc1ccccn1
- max response [1]: -2.56%
- outcome [2]: inactive

SMILES: Cc1c(N)cccc1[N+](=O)[O-]
- max response [1]: -0.458%
- outcome [2]: inactive

SMILES: O=C1CCCCC1
- Potency [3]: inactive
- max response [1]: 2.79%
- outcome [2]: inactive

SMILES: CCNS(=O)(=O)c1ccc(C)cc1
- max response [1]: 2.12%
- outcome [2]: inactive

SMILES: Nc1cccc(C(F)(F)F)c1
- max response [1]: -1.26% and 1.53%

SMILES: O=C1NC(=O)c2cc([N+](=O)[O-])ccc21
- max response [1]: 1.8%
- outcome [2]: inactive

SMILES: C=C(C)C(=O)OCC(C)C
- max response [1]: 5.41%
- outcome [2]: inactive

SMILES: Cc1ccc(CO)cc1
- max response [1]: 4.72%
- outcome [2]: inactive

SMILES: CCOc1ccc(NC(C)=O)cc1N
- max response [1]: 9.33%
- outcome [2]: inactive

SMILES: COC(=O)CCCC(=O)OC
- max response [1]: 1.21%
- outcome [2]: inactive

SMILES: O=CNc1ccccc1
- max response [1]: 1.37%
- outcome [2]: inactive

SMILES: BrC(Br)C(Br)Br
- max response [1]: 0.617%
- outcome [2]: inactive

SMILES: Cc1ccc(C)c(N)c1
- max response [1]: -4.19%
- outcome [2]: inactive

SMILES: Nc1c(Cl)cc(Cl)cc1Cl
- max response [1]: -2.23%
- outcome [2]: inactive

SMILES: C=C(C)C(=O)OCCCCCC
- max response [1]: -0.698%
- outcome [2]: inactive

SMILES: CCC(C)(C)C
- max response [1]: -3.38%
- outcome [2]: inactive

SMILES: CC(O)CC(C)O (configuration not stated)
- Potency [3]: inactive
- max response [1]: 6.25%
- outcome [2]: inactive

SMILES: O=[N+]([O-])c1ccc2nc[nH]c2c1
- Potency [3]: inactive
- max response [1]: -0.905%
- outcome [2]: inactive

SMILES: Nc1ccc(F)cc1F
- Potency [3]: inactive
- max response [1]: 3.66%
- outcome [2]: inactive

SMILES: C=C(C)OC(C)=O
- Potency [3]: inactive
- max response [1]: -1.49%
- outcome [2]: inactive

SMILES: C=CCCCC
- Potency [3]: inactive
- max response [1]: 0.496%
- outcome [2]: inactive

SMILES: C=C(C)C(=O)OCC(C)O (configuration not stated)
- Potency [3]: inactive
- max response [1]: -4.2%
- outcome [2]: inactive

SMILES: Cc1ccc(Cl)cc1N
- Potency [3]: inactive
- max response [1]: 0.767%
- outcome [2]: inactive

SMILES: C1CCCC1
- Potency [3]: inactive
- max response [1]: -1.32%
- outcome [2]: inactive

SMILES: C=Cc1ccccc1C=C
- Potency [3]: inactive
- max response [1]: 5.55%
- outcome [2]: inactive

SMILES: CN(C)c1cccc(O)c1
- Potency [3]: inactive
- max response [1]: 1.23%
- outcome [2]: inactive

SMILES: C=CCOC(=O)CCCCCCCC
- Potency [3]: inactive
- max response [1]: -5.54%
- outcome [2]: inactive

SMILES: CCCOCC(C)OCC(C)O (configuration not stated)
- Potency [3]: inactive
- max response [1]: -1.49%
- outcome [2]: inactive

SMILES: Nc1cccc(N)c1
- Potency [3]: inactive
- max response [1]: 11.3%
- outcome [2]: inactive

SMILES: NC(=O)c1cccc([N+](=O)[O-])c1
- Potency [3]: inactive
- max response [1]: 6.83%
- outcome [2]: inactive

SMILES: Cc1cc(C(=O)O)ccc1[N+](=O)[O-]
- Potency [3]: inactive
- max response [1]: -5.59%
- outcome [2]: inactive

SMILES: Nc1ccc([N+](=O)[O-])c(N)c1
- Potency [3]: inactive
- max response [1]: 1.18%
- outcome [2]: inactive

SMILES: CCC(C)=O
- Potency [3]: inactive
- max response [1]: 4.73%
- outcome [2]: inactive

SMILES: Nc1cc(Cl)c([N+](=O)[O-])cc1O
- Potency [3]: inactive
- max response [1]: 3.19%
- outcome [2]: inactive
